Results filed as inconclusive are left out. Active and inactive are the calls of the source. Unless noted, calls come from the whole dose curve; as a rule, active = well fitted curve in either direction with a large enough effect (not every such curve was filed as active); inconclusive = small, poorly fitted or top-dose-only effect, or another doubt; inactive = flat fitted curve, though single readings scatter.
Assays:
[1] = AP1 Signaling Pathway (AID 357);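 note: ME-180 reporter cells stimulated with EGF at its EC50 level; % is set by controls: 0 for no effect and ±100 for the full control effect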
In short: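 Read-out was the 460nm/530nm emission ratio (excitation 405nm) after CCF4 loading for 2.5 hours at room temperature. Cells carried an AP-1-driven beta-lactamase reporter, were stimulated with EC50 EGF plus compound for 5 hours, and AC50 values came from titrations.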

[2] = target: Cytochrome P450 1A2 (Homo sapiens) (UniProt P05177); assay: p450-cyp1a2 (AID 410; calls by dose curve; note: potency is the fitted concentration of half-maximal effect;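 for activity change, negative = inhibition: -100% = full effect of reference inhibitor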)
In short: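 20nM CYP1A2, 100uM Luciferin-ME (=Km), 100mM KPO4; cpd 10 min RT; +NADPH regen, 60 min RT; stop/detect 20 min; luminescence. Normalized to furafylline 57 uM = full inhibition.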

[3] = NFAT Signaling Pathway (AID 444); settings: Jurkat NFAT-bla M1, carbachol, beta-lactamase ratio, 5 h; at 17.2 µM (top of the series) unless noted;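 note: carbachol stimulus at about its EC50 of 1 µM final; % is set by controls: 0 for no effect and ±100 for the full control effect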
In short: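 Read-out: CCF4 FRET ratio (460 nm/530 nm) after 1 h RT dye loading, used for %activity and AC50 from titration series. Cells: Jurkat NFAT-β-lactamase/M1 line, treated with compound plus 1 uM carbachol for 5 h, 37 °C.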

[4] = Stat Signaling Pathway (AID 446);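 note: ME-180 cervical cancer cells given 40 pM IL-6 alongside compound; SIE-controlled beta-lactamase reporter measured as 460/530 nm FRET emission ratio; % is set by controls: 0 for no effect and ±100 for the full control effect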
In short: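 FRET read-out (405 nm excitation, 460/530 nm emission) of a beta-lactamase reporter under a STAT-inducible element in ME-180 cervical carcinoma cells. Cells with compound receive 40 pM IL-6 for 5 h. Values are normalised to AC90 stimulation and AC90 JAK-inhibitor controls.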

[5] = target: Glucocorticoid receptor (Homo sapiens) (UniProt P04150); assay: GR-GFP Redistribution (AID 450;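 active = compounds whose dose series gives a full or clear partial fitted curve of increased nuclear translocation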; note: potency is the fitted concentration of half-maximal effect); settings: U2OS GR-GFP nuclear translocation, laser cytometry, 2 h
[6] = target: Glucocorticoid receptor (Homo sapiens) (UniProt P04150); assay: GR-EFC Redistribution (AID 451; calls by dose curve; note: potency is the fitted concentration of half-maximal effect); settings: CHO-K1 GR-EFC translocation, beta-gal luminescence, 2 h
In short: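 Translocation of GR-ED fusion to nuclear EA restores b-gal, read by luminescence after 1 h room-temperature detection. Engineered CHO-K1 biosensor cells, 1,000/well, exposed 2 h at 37 C to titrations up to 46 uM final.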

[7] = target: Mitogen-activated protein kinase 10 (Mus musculus) (UniProt Q61831); assay: JNK3 AlphaScreen Assay (AID 530);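 note: kinase came from lysate of stimulated human HepG2 cells; signal reports phosphorylation of biotinylated GST-cJun 1-79 at Ser73 with 10 µM ATP; % is set by controls: 0 for no effect and ±100 for the full control effect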
In short: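 Kinase buffer: 20 mM Tris-HCl pH 7.6, 10 mM MgCl2, 1 mM DTT, 0.1 mM Na3VO4, 0.01% Tween-20; ATP 10 uM. Substrate biotin-GST-cJun(1-79), enzyme from activated HepG2 lysates. Detection by Ser73 phospho-antibody AlphaScreen.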

[8] = target: 3',5'-cyclic-AMP phosphodiesterase 4B (Homo sapiens) (UniProt Q07343); assay: qHTS Assay for Inhibitors of PDE-IV (AID 607; active = well fitted activation curve with a large enough effect in the main read-out, with a control signal flat, not every such curve was filed as active; note: % of control where 0% means no effect)
In short: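 Cell-based read-out of cAMP via a modified cyclic nucleotide-gated channel and membrane potential dye (535/590 nm) in HEK293 cells expressing PDE4 endogenously. Compounds tested up to 22.9 uM final; 100 uM RO 20-1724 reference.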

[9] = qHTS Assay for Lipid Storage Modulators (AID 1519; calls by dose curve); settings: Drosophila S3 cells, BODIPY lipid droplet/cell ratio, laser cytometry, cells loaded with oleic acid
In short: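 Cells seeded at 5,000 per well were treated with compounds over a concentration series and loaded with oleic acid (400 uM, as added). Lipid droplet fluorescence (488 nm excitation, 500-530 nm channel) was read by laser-scanning cytometry and normalized to 20 uM Triacsin C.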

[10] = target: Ubiquitin carboxyl-terminal hydrolase 1 (Homo sapiens) (UniProt O94782); assay: Inhibitors of USP1/UAF1: Pilot qHTS (AID 504865; active = well fitted curve in the direction sought with a large enough effect; an effect the other way counts as inactive or inconclusive;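 note: rhodamine fluorescence freed from ubiquitin-rhodamine substrate followed over time; top concentration of the series differs between compounds; % is set by controls: 0 for no effect and ±100 for the full control effect; nearly all actives have a fitted effect of over 35% in size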)
In short: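 Kinetic fluorescence assay: 1nM USP1/UAF1, 15 min compound preincubation, then 150nM Ub-Rho; 480/540 nm.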

[11] = target: Luciferin 4-monooxygenase (Photinus pyralis) (UniProt P08659); assay: Biochemical firefly luciferase enzyme assay for NPC (AID 624030; active = well fitted curve in the direction sought with a large enough effect; an effect the other way counts as inactive or inconclusive;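 note: purified P. pyralis luciferase at 10 nM with luciferin and ATP substrate; 0% = DMSO and -100% = full luciferase inhibition by PTC124 control; nearly all actives have a fitted effect of over 70% in size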)
In short: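 Direct inhibition of firefly luciferase enzyme (10 nM final, 50 mM Tris Acetate) assessed by luminescence within 5 minutes. Percent activity scaled between DMSO and PTC124 positive control, with concentration-effect curves classified by fit quality and response.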

[12] = S16 Schwann cell viability assay (CellTiter-Glo assay) (AID 624031; active = well fitted curve in the direction sought with a large enough effect; an effect the other way counts as inactive or inconclusive;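 note: cellular ATP luminescence as a viability measure; plate controls were DMSO-treated cells for no effect and cell-free wells for full effect; nearly all actives have a fitted effect of over 70% in size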)
In short: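 Native S16 rat Schwann cells, 500-750 cells/well in DMEM with 10% FBS, dosed with compound after overnight culture and incubated 24h at 37 degree Celsius/5% CO2. Viability by CellTiter-Glo luminescence; % activity normalized to no-cell wells and DMSO-treated cells.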

[13] = qHTS profiling for inhibitors of Plasmodium falciparum proliferation (AID 504749; active = well fitted curve in the direction sought with a large enough effect; an effect the other way counts as inactive or inconclusive;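 note: 0% = DMSO vehicle and full inhibition = artemisinin control; nearly all actives have a fitted effect of over 60% in size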); settings: P. falciparum in erythrocytes, SYBR Green DNA, 72 h, at 12.8 µM (top of the series)
In short: (§1)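 In a 72 h erythrocytic culture (37 C, humidified, 5% CO2) at 2.5% hematocrit and 0.3% starting parasitemia, compounds were tested; SYBR Green I in detergent lysis buffer stained parasite DNA overnight.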

C2A = assay: as above; settings: P. falciparum in erythrocytes, SYBR Green DNA, 72 h; series mostly up to 12.8 µM
In short: as §1

CP217 = assay: as above; settings: P. falciparum in erythrocytes, SYBR Green DNA, 72 h; series mostly up to 12.8 µM
In short: as §1

CP250 = assay: as above; settings: P. falciparum in erythrocytes, SYBR Green DNA, 72 h; series mostly up to 12.8 µM
In short: as §1

FAB9 = assay: as above; settings: P. falciparum in erythrocytes, SYBR Green DNA, 72 h; series mostly up to 12.8 µM
In short: as §1

JCK = assay: as above; settings: P. falciparum in erythrocytes, SYBR Green DNA, 72 h; series mostly up to 12.8 µM
In short: as §1

SC27B = assay: as above; settings: P. falciparum in erythrocytes, SYBR Green DNA, 72 h; series mostly up to 12.8 µM
In short: as §1

[14] = S16 Schwann cell PMP22 intronic element beta-lactamase assay (AID 624044; calls by dose curve;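 note: 0% = DMSO and -100% = potassium clavulanate positive control; nearly all actives have a fitted effect of over 15% in size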)
In short: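 Beta-lactamase reporter under a PMP22 intronic regulatory element in stable S16 rat Schwann cells; 24 h compound exposure. 460 nm blue signal normalized between DMSO (0%) and potassium clavulanate, with 535 nm FRET tracking viability; curves classed by r2 and response.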

[15] = measured here: cell count channel max response
[16] = measured here: lipid channel max response

Sequence of Cytochrome P450 1A2 (Homo sapiens) (P05177 whole entry, looked up): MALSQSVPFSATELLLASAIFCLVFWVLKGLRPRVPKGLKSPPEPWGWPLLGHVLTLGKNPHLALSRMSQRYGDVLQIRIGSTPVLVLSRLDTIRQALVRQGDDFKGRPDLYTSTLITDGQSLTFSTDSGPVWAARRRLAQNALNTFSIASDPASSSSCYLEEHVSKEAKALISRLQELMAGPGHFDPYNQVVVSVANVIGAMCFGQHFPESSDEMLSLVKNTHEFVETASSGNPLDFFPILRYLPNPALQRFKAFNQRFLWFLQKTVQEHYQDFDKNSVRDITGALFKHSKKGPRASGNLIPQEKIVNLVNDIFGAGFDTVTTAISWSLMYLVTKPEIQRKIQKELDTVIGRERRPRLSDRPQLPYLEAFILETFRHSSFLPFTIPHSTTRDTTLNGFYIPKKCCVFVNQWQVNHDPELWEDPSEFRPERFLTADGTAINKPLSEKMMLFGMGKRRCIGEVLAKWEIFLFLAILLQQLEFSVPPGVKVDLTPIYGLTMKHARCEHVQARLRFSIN
Sequence of Glucocorticoid receptor (Homo sapiens) (P04150 whole entry, looked up, the tested form may be a part): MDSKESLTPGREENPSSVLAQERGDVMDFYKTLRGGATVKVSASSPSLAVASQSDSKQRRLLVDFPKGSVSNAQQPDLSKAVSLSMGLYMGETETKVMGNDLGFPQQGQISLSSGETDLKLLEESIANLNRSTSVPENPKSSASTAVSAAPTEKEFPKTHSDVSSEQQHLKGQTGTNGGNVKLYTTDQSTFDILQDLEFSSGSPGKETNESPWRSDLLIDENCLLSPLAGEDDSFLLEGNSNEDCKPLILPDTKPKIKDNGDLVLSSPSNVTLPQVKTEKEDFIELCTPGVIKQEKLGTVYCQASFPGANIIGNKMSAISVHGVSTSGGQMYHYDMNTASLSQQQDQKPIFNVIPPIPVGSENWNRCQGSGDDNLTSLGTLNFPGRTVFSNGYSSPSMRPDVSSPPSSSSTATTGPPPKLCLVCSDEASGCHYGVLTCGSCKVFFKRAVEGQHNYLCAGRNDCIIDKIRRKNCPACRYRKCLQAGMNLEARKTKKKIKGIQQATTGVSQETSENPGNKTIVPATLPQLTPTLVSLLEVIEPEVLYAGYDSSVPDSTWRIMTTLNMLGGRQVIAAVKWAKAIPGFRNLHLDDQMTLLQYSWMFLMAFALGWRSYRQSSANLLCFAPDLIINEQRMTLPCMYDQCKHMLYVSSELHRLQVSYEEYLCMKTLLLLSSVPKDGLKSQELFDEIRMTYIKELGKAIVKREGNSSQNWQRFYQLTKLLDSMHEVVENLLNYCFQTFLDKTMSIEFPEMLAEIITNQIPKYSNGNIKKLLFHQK
Sequence of Ubiquitin carboxyl-terminal hydrolase 1 (Homo sapiens) (O94782 whole entry, looked up): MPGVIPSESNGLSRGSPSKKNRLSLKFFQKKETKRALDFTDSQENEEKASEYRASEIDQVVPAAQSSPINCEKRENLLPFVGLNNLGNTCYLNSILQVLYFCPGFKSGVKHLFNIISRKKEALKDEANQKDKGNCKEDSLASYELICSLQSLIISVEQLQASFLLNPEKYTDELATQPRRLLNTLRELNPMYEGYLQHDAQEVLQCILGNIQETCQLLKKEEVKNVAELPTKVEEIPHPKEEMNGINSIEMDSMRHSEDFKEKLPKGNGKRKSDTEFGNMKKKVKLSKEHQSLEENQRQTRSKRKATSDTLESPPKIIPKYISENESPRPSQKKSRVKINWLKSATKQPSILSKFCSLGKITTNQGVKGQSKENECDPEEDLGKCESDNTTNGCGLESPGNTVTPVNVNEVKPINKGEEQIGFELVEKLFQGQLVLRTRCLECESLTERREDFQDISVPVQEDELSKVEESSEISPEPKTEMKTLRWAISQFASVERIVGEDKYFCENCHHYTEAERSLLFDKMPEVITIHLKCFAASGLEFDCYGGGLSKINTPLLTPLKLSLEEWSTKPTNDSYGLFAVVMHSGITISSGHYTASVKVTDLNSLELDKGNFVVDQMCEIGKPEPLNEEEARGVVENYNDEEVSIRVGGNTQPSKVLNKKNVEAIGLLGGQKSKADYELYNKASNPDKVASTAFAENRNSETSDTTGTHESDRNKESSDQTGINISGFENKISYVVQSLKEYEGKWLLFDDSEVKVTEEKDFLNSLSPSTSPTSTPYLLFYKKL
Sequence of 3',5'-cyclic-AMP phosphodiesterase 4B (Homo sapiens) (Q07343 whole entry, looked up): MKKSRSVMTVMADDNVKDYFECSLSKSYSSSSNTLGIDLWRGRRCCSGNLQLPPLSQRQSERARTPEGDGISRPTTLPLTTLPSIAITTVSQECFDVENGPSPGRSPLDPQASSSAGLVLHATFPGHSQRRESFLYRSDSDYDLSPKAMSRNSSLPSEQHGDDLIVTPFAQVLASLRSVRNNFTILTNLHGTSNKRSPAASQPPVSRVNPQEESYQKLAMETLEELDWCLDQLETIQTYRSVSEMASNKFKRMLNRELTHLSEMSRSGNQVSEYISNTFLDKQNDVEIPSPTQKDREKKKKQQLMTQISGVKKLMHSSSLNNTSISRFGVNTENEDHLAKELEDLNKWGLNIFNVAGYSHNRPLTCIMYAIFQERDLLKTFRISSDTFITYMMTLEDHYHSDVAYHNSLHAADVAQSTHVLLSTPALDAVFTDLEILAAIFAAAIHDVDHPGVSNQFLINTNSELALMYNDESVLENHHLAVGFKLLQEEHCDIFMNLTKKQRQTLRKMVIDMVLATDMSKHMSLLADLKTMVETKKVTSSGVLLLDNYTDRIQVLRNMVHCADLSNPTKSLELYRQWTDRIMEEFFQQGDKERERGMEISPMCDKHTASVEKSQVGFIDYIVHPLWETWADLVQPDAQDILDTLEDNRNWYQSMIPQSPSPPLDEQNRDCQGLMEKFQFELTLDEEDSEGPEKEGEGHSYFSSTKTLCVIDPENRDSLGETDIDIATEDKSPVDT
Sequence of Luciferin 4-monooxygenase (Photinus pyralis) (P08659 whole entry, looked up): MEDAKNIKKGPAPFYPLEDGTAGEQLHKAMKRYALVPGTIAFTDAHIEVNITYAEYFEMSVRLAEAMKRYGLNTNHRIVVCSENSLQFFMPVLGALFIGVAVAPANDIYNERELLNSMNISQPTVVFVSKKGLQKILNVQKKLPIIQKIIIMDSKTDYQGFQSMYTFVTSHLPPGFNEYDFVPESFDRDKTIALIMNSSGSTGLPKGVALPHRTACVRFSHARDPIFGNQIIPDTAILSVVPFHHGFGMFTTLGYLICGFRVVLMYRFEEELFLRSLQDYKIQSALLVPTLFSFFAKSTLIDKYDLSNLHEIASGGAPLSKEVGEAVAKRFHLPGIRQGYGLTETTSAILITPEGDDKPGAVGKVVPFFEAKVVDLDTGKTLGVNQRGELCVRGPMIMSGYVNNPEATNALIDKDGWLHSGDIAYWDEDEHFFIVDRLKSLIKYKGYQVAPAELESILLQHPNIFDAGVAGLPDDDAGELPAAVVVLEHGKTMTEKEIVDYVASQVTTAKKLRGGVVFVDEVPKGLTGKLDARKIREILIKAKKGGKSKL

CO/N=C(\C(=O)N[C@@H]1C(=O)N2C(C(=O)O)=C(COC(N)=O)CS[C@@H]12)c1ccco1
-2.21%: max response [9, 16]
-5.14%: max response [9, 15]
inactive: outcome [1] | Potency [2] | activity change, negative = inhibition [3] 6.11% | outcome [4] | Potency [5] > 20.6 µM | Potency [6] > 20.6 µM | Potency [7] | outcome [8] | activity change, negative = inhibition ([9]; at 25.7 µM (top of the series)) 1.43% | Potency [10]

CO[C@H]1C=CO[C@]2(C)Oc3c(C)c(O)c4c(O)c(c5c(c4c3C2=O)NC2(CCN(CC(C)C)CC2)N=5)=NC(=O)C(C)=CC=C[C@@H](C)[C@@H](O)[C@@H](C)[C@@H](O)[C@@H](C)[C@@H](OC(C)=O)[C@@H]1C
-3.75%: max response [9, 15]
-1.31%: max response [9, 16]
inactive: outcome [1] | Potency [2] | activity change, negative = inhibition [3] -15% | outcome [4] | Potency [5] > 20.6 µM | Potency [6] > 20.6 µM | outcome [8] | activity change, negative = inhibition ([9]; at 25.7 µM (top of the series)) -0.285%

Nc1c(O)cccc1C(=O)C[C@@H](N)C(=O)O
inactive: outcome [1] | Potency [2] | activity change, negative = inhibition [3] -7.19% | outcome [4] | Potency [5] > 20.6 µM | Potency [6] > 20.6 µM | Potency [7] | outcome [8] | activity change, negative = inhibition ([9]; at 25.7 µM (top of the series)) -1.89%
-9.91%: max response [9, 16]
-4.16%: max response [9, 15]

CN[C@]1(C)[C@H]2CC[C@@H](C2)C1(C)C
inactive: outcome [1] | Potency [2] | activity change, negative = inhibition [3] -19.7% | outcome [4] | Potency [6] > 20.6 µM | Potency [7] | outcome [8] | activity change, negative = inhibition ([9]; at 25.7 µM (top of the series)) -3.7%
-12.2%: max response [9, 15]
-14.5%: max response [9, 16]

COc1ccc([C@@H]2CC(=O)c3c(O)cc(O[C@H]4O[C@@H](CO[C@H]5O[C@@H](C)[C@@H](O)[C@@H](O)[C@@H]5O)[C@@H](O)[C@@H](O)[C@@H]4O)cc3O2)cc1O
-12%: max response [9, 15]
inactive: outcome [1] | Potency [2] | activity change, negative = inhibition [3] 6.75% | outcome [4] | Potency [5] > 20.6 µM | Potency [7] | outcome [8] | activity change, negative = inhibition ([9]; at 25.7 µM (top of the series)) -0.902% | Potency [10] | Potency [11] | outcome [12] | activity, negative = inhibition ([13]; parasite line A) 5.87% | activity, negative = inhibition ([13]; parasite line B) -4.16% | Potency (C2A) | Potency (CP217) | Potency (CP250) | Potency (FAB9) | Potency (JCK) | Potency (SC27B)
-8.76%: max response [9, 16]

CN(C)CCCO[C@H]1[C@@H]2OC(C)(C)O[C@@H]2O[C@@H]1[C@H](O)CO
inactive: outcome [1] | Potency [2] | activity change, negative = inhibition [3] -2.11% | outcome [4] | Potency [5] > 20.6 µM | Potency [7] | outcome [8] | activity change, negative = inhibition ([9]; at 25.7 µM (top of the series)) 0.679% | Potency [10]
-0.368%: max response [9, 16]
-1.4%: max response [9, 15]

CC(=O)CC(=O)[C@@]1(O)CC[C@@H]2[C@@H]3C=C(C)C4=CC(=O)CC[C@@H]4[C@H]3CC[C@]21C
-16.2%: max response [9, 15]
inactive: outcome [1] | Potency [2] | activity change, negative = inhibition [3] -13.4% | outcome [4] | Potency [6] > 20.6 µM | Potency [7] | outcome [8] | activity change, negative = inhibition ([9]; at 25.7 µM (top of the series)) -4.61%
-21%: max response [9, 16]

Cn1c(-c2ccc3c(c2)OCO3)cc(=O)c2ccccc21
active: Potency [2] 5.01 µM
inactive: outcome [1] | activity change, negative = inhibition [3] -10.6% | outcome [4] | Potency [5] > 20.6 µM | Potency [6] > 20.6 µM | Potency [7] | activity change, negative = inhibition ([9]; at 25.7 µM (top of the series)) 2.22% | Potency [10]
-2.71%: max response [9, 16]
-4.86%: max response [9, 15]

C[C@]1(OC(=O)/C=C\c2ccccc2)C[C@@H](O)[C@@]2(O)C=CO[C@@H](O[C@H]3O[C@@H](CO)[C@@H](O)[C@@H](O)[C@@H]3O)[C@H]21
-17.4%: max response [9, 16]
inactive: outcome [1] | Potency [2] | activity change, negative = inhibition [3] -11% | outcome [4] | Potency [6] > 20.6 µM | Potency [7] | outcome [8] | activity change, negative = inhibition ([9]; at 25.7 µM (top of the series)) -2.22% | Potency [10]
-15.8%: max response [9, 15]

N#Cc1cccc(-c2cncnc2-n2ccnc2)c1
inactive: outcome [1] | activity change, negative = inhibition [3] -7.66% [at 7.69 µM] | outcome [4] | Potency [6] > 46 µM | Potency [7] | outcome [8] | activity change, negative = inhibition ([9]; at 57.5 µM (top of the series)) 8.24% | Potency [10]
16.1%: max response [9, 15]
active: Potency [2] 15.8 µM
24.6%: max response [9, 16]

CN(C)c1ccc(-c2nccc(NCc3ccccc3)n2)cc1
active: Potency [2] 1.26 µM
-1.11%: max response [9, 16]
-4.09%: max response [9, 15]
inactive: outcome [1] | activity change, negative = inhibition [3] -14.3% [at 7.69 µM] | outcome [4] | Potency [6] > 46 µM | Potency [7] | activity change, negative = inhibition ([9]; at 57.5 µM (top of the series)) 2.02% | Potency [10]

C/C(=C(/CCO)SSC[C@@H]1CCCO1)N(C=O)Cc1cnc(C)nc1N
inactive: outcome [1] | Potency [2] | activity change, negative = inhibition [3] -21.3% | outcome [4] | Potency [5] > 20.6 µM | Potency [7] | outcome [8] | activity change, negative = inhibition ([9]; at 25.7 µM (top of the series)) -0.641% | Potency [10] | Potency [11]
-20.8%: max response [9, 16]
-21%: max response [9, 15]

COc1ccc(C[C@@](C)(N)C(=O)O)cc1OC
inactive: outcome [1] | Potency [2] | activity change, negative = inhibition [3] -8.96% | outcome [4] | Potency [5] > 20.6 µM | outcome [8] | activity change, negative = inhibition ([9]; at 25.7 µM (top of the series)) -2.09% | Potency [10] | Potency [11] | outcome [12] | Potency [14] | activity, negative = inhibition ([13]; parasite line A) 3.21% | activity, negative = inhibition ([13]; parasite line B) -23.5% | Potency (C2A) | Potency (CP217) | Potency (CP250) | Potency (FAB9) | Potency (JCK) | Potency (SC27B)
-12.4%: max response [9, 16]
-10.3%: max response [9, 15]

O=C(O)[C@@H]1CCCNC1
inactive: outcome [1] | Potency [2] | activity change, negative = inhibition [3] -10.3% | outcome [4] | Potency [5] > 20.6 µM | Potency [7] | outcome [8] | activity change, negative = inhibition ([9]; at 25.7 µM (top of the series)) -1.28% | Potency [10]
-11.3%: max response [9, 16]
-8.86%: max response [9, 15]
